The list is not random: actives were taken first. Their share in the collection is about 3.4%.
PAFAH1B2 FP inh – blocks human PAF acetylhydrolase 1b catalytic subunit 2. inhibition, % at 3.39 µM. hit rate 1.2% among 340,000. recombinant PAFAH1B2, FP-rhodamine activity probe, fluorescence polarization. AID 492953;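 active = inhibition above the mean of all tested compounds plus 3 SD, cut at about 24% in these data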
Target sequence (P68402 whole entry, looked up): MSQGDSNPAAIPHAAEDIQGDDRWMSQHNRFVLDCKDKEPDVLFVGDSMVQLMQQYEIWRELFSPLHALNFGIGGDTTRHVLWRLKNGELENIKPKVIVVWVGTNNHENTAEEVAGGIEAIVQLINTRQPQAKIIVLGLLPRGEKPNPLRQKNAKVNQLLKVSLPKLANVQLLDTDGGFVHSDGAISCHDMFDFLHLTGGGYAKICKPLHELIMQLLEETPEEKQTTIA
pPAFAH FP inh – pPAFAH (human) enzyme inhibition. Q13093. recombinant pPAFAH, FP-rhodamine probe fluorescence polarization. inhibition, % at 3.39 µM. hit rate 1.5% among 330,000;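 active = inhibition above the mean inhibition across the screen plus 3 SD, cut at about 25% in these data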;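 note: inhibitors block binding of the rhodamine activity-based probe so polarization drops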
Target sequence (Q13093 whole entry, looked up): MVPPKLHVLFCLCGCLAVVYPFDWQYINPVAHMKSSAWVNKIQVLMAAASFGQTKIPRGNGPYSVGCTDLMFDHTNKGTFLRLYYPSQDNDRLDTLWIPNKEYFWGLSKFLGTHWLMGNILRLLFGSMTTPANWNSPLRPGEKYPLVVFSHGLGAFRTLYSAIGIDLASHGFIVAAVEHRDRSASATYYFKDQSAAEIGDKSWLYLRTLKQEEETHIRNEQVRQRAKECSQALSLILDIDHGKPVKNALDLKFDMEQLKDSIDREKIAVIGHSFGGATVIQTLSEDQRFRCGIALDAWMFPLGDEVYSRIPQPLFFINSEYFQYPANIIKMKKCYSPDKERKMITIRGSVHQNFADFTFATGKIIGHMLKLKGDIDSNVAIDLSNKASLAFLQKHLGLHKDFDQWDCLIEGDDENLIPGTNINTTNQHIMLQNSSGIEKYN
PAFAH1B3 inh – blocks human PAF acetylhydrolase 1B catalytic subunit 3. Q15102. recombinant PAFAH1B3, FP-rhodamine probe, fluorescence polarization. hit rate 0.28% among 340,000. inhibition, % at 3.39 µM;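 active = inhibition above the screen-wide average of all tested compounds plus 3 SD, cut at about 25% in these data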
PAFAH2 inh – PAFAH2 (human) inhibition. inhibition, % at 3.39 µM. Q99487. hit rate 0.99% among 340,000. recombinant PAFAH2, FP-rhodamine activity probe, fluorescence polarization;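 active = inhibition above the mean over all tested compounds plus 3 SD, cut at about 30% in these data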;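 note: inhibitors block probe labeling of enzyme so polarization drops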
PP5 inh – inhibitors of human protein phosphatase 5 (PP5) | purified PP5c, OMFP substrate fluorescence | inhibition, % at 6.7 µM | hit rate 0.18% among 320,000;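 active = inhibition above the campaign's mean inhibition across all tested compounds plus 3 SD, cut at about 9.5% in these data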
PP1 inh – counter-screen for PP5 inhibitors: inhibitors of human PP1-alpha | P62136 | purified PP1alpha, OMFP fluorescence | inhibition, % at 6.7 µM | hit rate 0.9% among 320,000 | AID 2235;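 active = inhibition above the mean inhibition of all tested compounds plus 3 SD, computed separately for each screening campaign, cut at about 15% in these data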
PAFAH2 FP conf – PAFAH2 (human) inhibition, confirmed | recombinant PAFAH2, FP-rhodamine activity probe, fluorescence polarization | hit rate 65% among 2,300 | shares compounds with PAFAH2 inh | inhibition, % at 3.39 µM;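 active = mean inhibition over three repeats above a set limit taken from the earlier primary screen, cut at about 30% in these data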;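 note: inhibitor blocks binding of rhodamine activity probe so polarization falls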
Of the large screens only hits and unclear results are named; the others gave an inactive call (follow-up assays come after a bar, where shown).

CCn1c(CNC(=O)COc2ccc(C(C)C)cc2)nnc1SCC(=O)Nc1ccccc1F	none
Cc1cc(NC(=O)c2ccccc2F)nc2c1c(=O)oc1ccccc12	none
Cc1nnc(SCC2=C(C(=O)O)N3C(=O)C(NC(=O)C(C)n4nc(C(F)(F)F)cc4C)C3SC2)s1 (stereo unspecified)	none
CCC(CC)C(=O)OCC(=O)Nc1cccc([N+](=O)[O-])c1	PAFAH2 inh 36 | PAFAH2 FP conf inactive
O=C(CCCOc1ccccc1)Nc1cccc(S(=O)(=O)N2CCCCC2)c1	none
O=C(COC(=O)C12CC3CC(CC(O)(C3)C1)C2)Nc1ccc(Cl)c(S(=O)(=O)N2CCOCC2)c1	PAFAH2 inh 47.9 (no result: PP5 inh, PP1 inh) | PAFAH2 FP conf inactive
CC(NC(=O)COC(=O)c1ccco1)c1ccccc1 (stereo unspecified)	PAFAH2 inh 32 | PAFAH2 FP conf inactive
CC1=NN(c2ccc(C)cc2)C(=O)/C1=C/c1ccc(-c2cc([N+](=O)[O-])ccc2O)o1	PAFAH2 inh 34 (no result: pPAFAH FP inh, PP5 inh, PP1 inh) | PAFAH2 FP conf inactive
O=C(COC(=O)c1ccccc1F)Nc1ccc2c(c1)OCCO2	PAFAH2 inh 70 (no result: pPAFAH FP inh, PP5 inh, PP1 inh) | PAFAH2 FP conf 52
COc1ccc(/C(N)=N/OC(=O)Cc2cccs2)cc1OC	none
O=C(OCc1c(Cl)cccc1Cl)c1cnccn1	none
CN(C)S(=O)(=O)c1ccc(Cl)c(NC(=O)COC(=O)/C=C/c2ccc(S(=O)(=O)N3CCOCC3)cc2)c1	PAFAH2 inh 31 | PAFAH2 FP conf inactive
Cc1c(NS(=O)(=O)c2cccc(C(=O)OCC(=O)c3ccc(Cl)cc3)c2)c(=O)n(-c2ccccc2)n1C	PAFAH2 inh 30 (no result: pPAFAH FP inh, PP5 inh, PP1 inh) | PAFAH2 FP conf inactive
O=C(COC(=O)c1ccccc1F)NC1CCCC1	PAFAH2 inh 64.0 | PAFAH2 FP conf 59.5
CCc1nn(CC(=O)NCCCc2ccccc2)c(=O)c2cc3cc(F)ccc3n12	none
CN(Cc1ccccc1)C(=O)c1cccc(NC(=O)Cc2ccc(NC(=O)C3CCCN(C(=O)C4CCCCC4)C3)cc2)c1 (stereo unspecified)	none (no result: pPAFAH FP inh, PP5 inh, PP1 inh)
O=C(O)CCc1ccc(-c2cccs2)n1CCC(=O)O	none
CCc1ccc(NC(=O)COC(=O)/C=C/c2c(C)nn(C3CCS(=O)(=O)C3)c2Cl)cc1 (stereo unspecified)	none
O=C(COC(=O)c1ccc2c(c1)OCCO2)Nc1ccc(F)cc1F	PAFAH2 inh 77.4 (no result: PP5 inh, PP1 inh) | PAFAH2 FP conf 62.0
N#Cc1ccccc1NC(=O)COC(=O)/C=C/c1ccc(S(=O)(=O)N2CCOCC2)cc1	PAFAH2 inh 51 (no result: PP5 inh, PP1 inh) | PAFAH2 FP conf 31
O=c1cc(-c2ccccc2)nc2cc(-c3ccc(Br)cc3)[nH]n12	none
COc1cccc2cc(C(=O)C3=C(O)C(=O)N(CCN4CCOCC4)C3c3ccc(Cl)cc3)oc12 (stereo unspecified)	none
CN(c1cccc(NC(=O)CCSc2ccccc2)c1)S(C)(=O)=O	none
CCN(c1ccc(NC(=O)COC(=O)c2ccc(C)s2)cc1)C(C)C	PAFAH2 inh 46.5 | PAFAH2 FP conf 40.0
O=C(OCc1cc(=O)n2c(n1)sc1ccccc12)c1ccc(O)cc1	PAFAH2 inh 34 | PAFAH2 FP conf inactive
CN(CC(=O)Nc1ccccc1C(=O)Nc1ccccc1)C1CCCCC1	none (no result: PP5 inh, PP1 inh)
CCN(c1cccc(C)c1)C1C(=O)c2ccccc2N1C(C)=O (stereo unspecified)	PAFAH2 inh 38 | PAFAH2 FP conf inactive
Oc1c(C(Nc2nccs2)c2ccc(C(F)(F)F)cc2)ccc2cccnc12 (stereo unspecified)	none (no result: pPAFAH FP inh, PP5 inh, PP1 inh)
CC(C)(C)c1ccc(C(=O)OCC(=O)NCc2ccco2)cc1	PAFAH2 inh 55 | PAFAH2 FP conf 57
Cc1onc(C(=O)Nc2ccc(OC(F)(F)F)cc2)c1[N+](=O)[O-]	none
CSCCC1NC(=O)N(CC(=O)N2CCc3ccccc3C2)C1=O (stereo unspecified)	none
O=C(N[C@@H]1c2ccccc2CC[C@@H]1OCc1ccccc1)c1ccc(C(F)(F)F)cc1	none (no result: PP5 inh, PP1 inh)
O=C(NC(=S)NNC(=O)c1ccccc1O)c1ccco1	PAFAH2 inh 53 | PAFAH2 FP conf 42
COc1cc(CC(=O)N2CCN(C(=O)C3CCCO3)CC2)cc(OC)c1OC (stereo unspecified)	none (no result: PP5 inh, PP1 inh)
CN(C)S(=O)(=O)c1cccc(NC(=O)COC(=O)/C=C/c2ccc(Br)o2)c1	PAFAH2 inh 40 | PAFAH2 FP conf 35
CCN(CC(=O)Nc1ccc(NC(C)=O)cc1)CC(=O)Nc1ccc(Cl)c(Cl)c1	none
CCCn1c(SCC(N)=O)nc2c(c1=O)C1(CCCC1)Cc1ccccc1-2	none
Cc1nc(N2CCOCC2)c2cc(-c3ccccc3)sc2n1	none
Nc1ccc(C(=O)OCc2nc3ccccc3s2)cc1	PAFAH2 inh 60 | PAFAH2 FP conf 48
COc1cc(Cn2nnc3ccccc32)cc(Br)c1O	none
O=C(CN1C(=O)NC2(CCCC2)C1=O)NCCc1ccccc1	none (no result: PP5 inh, PP1 inh)
N#Cc1ccccc1OCC(=O)NNC(=O)CCC1CCCC1	PAFAH2 inh 40.8 (no result: PP5 inh, PP1 inh) | PAFAH2 FP conf inactive
COc1cc(C(=S)N2CCOCC2)cc(OC)c1OS(=O)(=O)c1ccc(Cl)cc1	none
CC1CC1C(=O)OCC(=O)NCc1ccc(Cl)cc1Cl (stereo unspecified)	PAFAH2 inh 62.3 | PAFAH2 FP conf 53.2
CCCC(C)NC(=O)COC(=O)c1cccc(NS(C)(=O)=O)c1 (stereo unspecified)	PAFAH2 inh 37.1 | PAFAH2 FP conf inactive
COC(=O)c1sc(-c2ccc(C(C)(C)C)cc2)cc1NC(=O)c1ccccc1C(=O)O	none
NC(=O)[C@H](Cc1cc2ccccc2s1)NC(=O)[C@@H]1CC2(CC(c3cccc(NC(=O)[C@@H]4CCC(=O)N4)c3)=NO2)CN1C(=O)c1ccccc1 (stereo partly specified)	none
COc1ccccc1CNS(=O)(=O)CCNCc1ccco1	none (no result: pPAFAH FP inh, PP5 inh, PP1 inh)
Cc1ccc(-n2ncc(C(=O)N3CCc4ccccc4C3)c2NC(=O)c2ccco2)cc1C	PAFAH2 inh 35 | PAFAH2 FP conf inactive
CCCCC[C@H]1CN(Cc2ccc(OC)cc2)C(=O)[C@@H]1CC(=O)NCc1ccccc1	none
CC(=O)Nc1cccc2c1Cc1ccccc1-2	PAFAH2 inh 42 | PAFAH2 FP conf inactive
CCOC(=O)c1ccc(N2C(=O)C3CCOc4ccccc4C32)cc1 (stereo unspecified)	PAFAH2 inh 80 | PAFAH2 FP conf 63
CC(C#N)(NC(=O)CN1CCN(S(=O)(=O)c2ccccc2C#N)CC1)C1CC1 (stereo unspecified)	none
CC(NC(=O)COC(=O)c1ccc(Br)o1)c1ccccc1 (stereo unspecified)	none (no result: pPAFAH FP inh, PP5 inh, PP1 inh)
O=C(CC1CCCC1)N1CCCC(Nc2ccc(F)cc2)C1 (stereo unspecified)	none
CCN(CC)S(=O)(=O)c1ccc(N2CCOCC2)c(NC(=O)Cc2cccc3ccccc23)c1	PAFAH2 inh 60 | PAFAH2 FP conf 45
CC(=O)c1ccc(NC(=O)c2ccc(NC(=O)CCS(=O)(=O)c3cccs3)cc2)cc1	PAFAH2 inh 71.6 | PAFAH2 FP conf 58.2
CSc1ccc(Cl)c(C(=O)OCC(=O)NCC(C)C)c1	PAFAH2 inh 43 | PAFAH2 FP conf 30
CC(c1ccncn1)N(C)C(=O)c1ccc2oc(Cc3ccccc3)nc2c1 (stereo unspecified)	PAFAH2 inh 36 | PAFAH2 FP conf inactive
Cc1ccnn1-c1ccc(C(=O)OCC(=O)Nc2ccc(F)cc2)cc1	PAFAH2 inh 55.4 (no result: pPAFAH FP inh, PP5 inh, PP1 inh) | PAFAH2 FP conf 60.1

Compound activity: PubChem BioAssay, The Scripps Research Institute Molecular Screening Center
